Source: PubChem BioAssay (NCATS)
Inconclusive results are not listed. Entries that show only a call come without a potency. The source made the active and inactive calls. Unless noted, calls come from the whole dose curve.

Columns and labels:
[1] = molecular target: Cytochrome P450 2C9 (Homo sapiens) (UniProt P11712); assay: Cytochrome P450 family 2 subfamily C member 9 (CYP2C9) small molecule antagonists: luciferase biochemical (cell-free) qHTS assay (AID 1645842; active = well fitted curve in the direction sought with a large enough effect in the repeat runs; an effect the other way counts as inactive or inconclusive; note: nearly all actives have a fitted effect of over 55% in size; note: potency is the fitted concentration of half-maximal effect)
Method in brief: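 Luminescence, after 20 min with luciferin detection reagent, reflected CYP2C9 turnover during a 1 h NADPH-driven reaction at 37C. Enzyme-substrate mix contained 0.4% bovine serum albumin and was preincubated with compound 10 min at room temperature.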

[2] = Cytotoxicity counterscreen for inhibitors of SARS-CoV-2 cell entry (AID 1645845); settings: outcome: dose series up to 57.1 µM unless noted; note: nearly all actives have a fitted effect of over 50% in size
Method in brief: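 48 h compound treatment (after 1 h preincubation), HEK293-ACE2 cells, 37 C/5% CO2; ATP luminescence endpoint; normalized to cell wells and media blanks.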

[3] = Primary qHTS for inhibitors of nuclear receptor binding SET domain protein 2 (NSD2) in an isogenic RCH-ACV NSD2 p.E1099K mutant (9B) (AID 1645876; active = well fitted curve in the direction sought with a large enough effect; an effect the other way counts as inactive or inconclusive; note: nearly all actives have a fitted effect of over 70% in size)
[4] = Primary qHTS for inhibitors of nuclear receptor binding SET domain protein 2 (NSD2) in an RCH-ACV wild type WT cells (2C) (AID 1645877; active = well fitted curve in the direction sought with a large enough effect; an effect the other way counts as inactive or inconclusive; note: nearly all actives have a fitted effect of over 70% in size)
[5] = NCATS anti-infectives library activity on HEK293 viability as a counter-qHTS vs the C. elegans viability qHTS (AID 1745854; active = well fitted curve in the direction sought with a large enough effect; an effect the other way counts as inactive or inconclusive;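 note: HEK293 cells exposed to compounds for 24 hr before the viability read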)
Method in brief: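 Compounds were acoustically plated (several concentrations, 1:5, final up to 41.7 uM), then 1500 HEK293 cells added per well and incubated 24 hr at 37C, 5% CO2. CellTiter-Glo was added and luminescence read after 10 min.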

Cytochrome P450 2C9 (Homo sapiens), sequence (P11712 whole entry, looked up): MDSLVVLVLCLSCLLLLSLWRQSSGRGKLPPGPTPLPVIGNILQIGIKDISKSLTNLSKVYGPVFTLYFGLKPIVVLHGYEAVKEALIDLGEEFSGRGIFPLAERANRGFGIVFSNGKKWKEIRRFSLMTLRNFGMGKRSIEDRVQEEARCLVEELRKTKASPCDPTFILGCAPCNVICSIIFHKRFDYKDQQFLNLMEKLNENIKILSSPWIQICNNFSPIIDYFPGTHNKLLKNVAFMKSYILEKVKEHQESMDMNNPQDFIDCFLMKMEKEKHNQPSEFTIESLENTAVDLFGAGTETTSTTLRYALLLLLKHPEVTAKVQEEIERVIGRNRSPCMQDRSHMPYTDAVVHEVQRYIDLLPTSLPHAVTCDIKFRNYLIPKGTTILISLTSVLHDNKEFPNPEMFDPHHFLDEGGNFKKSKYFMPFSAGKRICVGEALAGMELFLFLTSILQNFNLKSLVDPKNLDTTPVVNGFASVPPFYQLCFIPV

Q: With `CC1CCC(C(C)C)C(OC(=O)c2ccccc2N)C1` (configuration not stated) as the compound, how does the Potency [1] read?
A: 2680 nM (active)

Q: And the outcome [2]?
A: inactive

Q: With `Cc1cc(C(=O)CN2CCCC2)c(C)n1-c1ccc(F)cc1` as the compound, how does the Potency [1] read?
A: inactive

Q: And the Potency [3]?
A: inactive

Q: And the Potency [4]?
A: inactive

Q: And the outcome [5]?
A: inactive

Q: Which Potency [1] does the source give for `C#CC(C)(O)CC` (configuration not stated) here?
A: inactive

Q: With `C[C@H](NC(=O)Cc1cc(F)cc(F)c1)C(=O)N[C@@H]1N=C(c2ccccc2)c2ccccc2N(C)C1=O` as the compound, how does the Potency [1] read?
A: inactive

Q: Which outcome [2] does the source give for `O=[N+]([O-])c1ccccc1` here?
A: inactive

Q: With `CCC1(C)CC(=O)NC(=O)C1` as the compound, how does the outcome [2] read?
A: inactive [at 114 µM]

Q: Which outcome [2] does the source give for `O=C(C[C@@H]1NCCC[C@H]1O)Cn1cnc2cc(Br)c(Cl)cc2c1=O` here?
A: inactive

Q: For `C[C@]12CCC(=O)C=C1C=C[C@@H]1[C@@H]2CC[C@@]2(C)[C@H]1CC[C@@]2(O)CCC(=O)O`, which outcome [2] is on record?
A: inactive

Q: For `CCN(CC)C(=O)N[C@H]1C[C@@H]2c3cccc4[nH]cc(c34)C[C@H]2N(C)C1`, which outcome [2] is on record?
A: inactive

Q: For `O=S(=O)(O)c1cc(O)ccc1O`, which outcome [2] is on record?
A: inactive

Q: Which outcome [2] does the source give for `CC(C)CCC(=O)O[C@H]1CC[C@H]2[C@@H]3CCC4=CC(=O)CC[C@]4(C)[C@H]3CC[C@]12C` here?
A: inactive

Q: For `C[C@]12CC[C@H]3[C@@H](CCC4=C(O)C(=O)CC[C@@H]43)[C@@H]1CC[C@@H]2OC(=O)CCC1CCCC1`, which outcome [2] is on record?
A: inactive

Q: With `O=C/C=C/c1ccccc1` as the compound, how does the outcome [2] read?
A: inactive

Q: Which outcome [2] does the source give for `CN1[C@H]2CC[C@@H]1[C@@H](C(=O)O)[C@@H](OC(=O)c1ccccc1)C2` here?
A: inactive

Q: Which outcome [2] does the source give for `c1ccc2sc(SNC3CCCCC3)nc2c1` here?
A: inactive

Q: With `O=C(NCNC(=O)NC1C(=O)NC(=O)N1CO)NC1C(=O)NC(=O)N1CO` (configuration not stated) as the compound, how does the outcome [2] read?
A: inactive

Q: Which outcome [2] does the source give for `CC(=O)O[C@H]1CC[C@H]2[C@@H]3CCC4=CC(=O)CCC4=C3C=C[C@]12C` here?
A: inactive

Q: With `Cn1sc(Cl)cc1=O` as the compound, how does the outcome [2] read?
A: inactive
